Results filed as inconclusive are left out. A call without a number means that no potency is given here. The source made the active and inactive calls. Calls follow the shape of the dose curve; as a rule, active = well fitted curve in the direction sought with a large enough effect; inconclusive = small, poorly fitted or top-dose-only effect, or another doubt; inactive = no such curve, though single readings can be large; an effect the other way counts as inactive or inconclusive.
How the values were obtained:
[1] = target: Aldehyde dehydrogenase, mitochondrial (Homo sapiens) (UniProt P05091); test: qHTS for Inhibitors of the Aldehyde Dehydrogenase Family (ALDH2) Primary screen (AID 2061308); also: nearly all actives have a fitted effect of over 55% in size
[2] = target: Retinaldehyde dehydrogenase 3 (Homo sapiens) (UniProt P47895); test: qHTS for Inhibitors of the Aldehyde Dehydrogenase Family (ALDH1A3) Primary screen (AID 2061315)

| SMILES | Potency [1] | Potency [2] |
| --- | --- | --- |
| Cc1cc(NC(=O)Nc2cccc(-c3ccncc3)n2)ccc1Cl | inactive | inactive |
| O=C(CNC(=O)c1ccc(-c2ccccc2)cc1)OC(C(=O)Nc1cc(C(F)(F)F)ccc1Cl)c1ccccc1 (stereo not given) | inactive | inactive |
| CCN(CC)CCn1c(-c2ccccc2)nc2c(NC3CCCCC3)nc(C)nc21 | inactive | inactive |
| N#Cc1cccc(-c2ccc(CNc3nc(-c4ccccc4C(F)(F)F)nc4ccccc34)cc2)c1 | inactive | inactive |
| COC(=O)Nc1sc2c(c1C(N)=O)CCCC2 | inactive | inactive |
| Cc1ccc(S(=O)(=O)Nc2ccccc2C(=O)Nc2ccc(-c3ccccc3)nc2)cc1 | inactive | inactive |
| O=C(Nc1ccc(N2CCOCC2)c(C(F)(F)F)c1)Nc1nnc(-c2ccncc2)s1 | inactive | inactive |
| COc1ccc(OC)c(C2=Nn3c(nnc3-c3cc(OC)ccc3OC)SC2)c1 | inactive | inactive |
| O=S(=O)(Nc1nccs1)c1ccc(NCc2cccc(O)c2)cc1 | inactive | inactive |
| Cc1ccc(OCCn2c(CCNC(=O)c3c(F)cccc3F)nc3ccccc32)cc1 | inactive | inactive |
| C/C=C/C(=O)OC1/C=C/C(O)C(OC(C)=O)CCC(=O)OC1C (stereo not given) | inactive | inactive |
| O=S(=O)(Nc1ccc2ccccc2c1)c1ccc(NCc2cccc(Cl)c2O)cc1 | inactive | inactive |
| O=C1CCCC2=C1C1(CCCOC1)N=C(Nc1nc3ccccc3o1)N2 (stereo not given) | inactive | inactive |
| CCOC(=O)c1ccc(NC(=O)CN2CCCCC2)cc1 | inactive | inactive |
| Cc1cccc(C)c1-n1c(SCC(=O)Nc2ccc(C(=O)O)cc2)nnc1-c1ccc([S+](=O)([O-])N2CCCC2)cc1 | inactive | inactive |
